This is part of a sample that, as a whole, favours compounds with a hit. Of some 83,000 tested, about 20% had one in any assay.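 Negative percent growth values reflect cell death: -40 means 40% of the cells present at the start died, and -100 means all died.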 Values without a mark were called inactive. Activity calls are given as the source filed them. The calls were made as follows: active = growth percent below 10; inactive = the rest.
Columns and labels:
Assay in all cases: NCI-60 one-dose screen, 48 h (100 = growth as untreated, 0 = no growth, -100 = all killed)
[1] = test system: NCI-H23 lung; conditions: 10 µM unless noted
[2] = test system: NCI-H226 lung; conditions: 10 µM unless noted
[3] = test system: NCI-H322M lung; conditions: 10 µM unless noted
[4] = test system: NCI-H460 lung; conditions: 10 µM unless noted
[5] = test system: HOP-92 NSCLC; conditions: 10 µM
[6] = test system: NCI-H522 lung; conditions: 10 µM
[7] = test system: A549/ATCC NSCLC; conditions: 10 µM unless noted
[8] = test system: 786-0 renal; conditions: 10 µM unless noted
[9] = test system: COLO 205 colon; conditions: 10 µM unless noted
[10] = test system: DU-145 prostate; conditions: 10 µM unless noted
[11] = test system: K-562 leukemia; conditions: 10 µM unless noted
[12] = test system: MALME-3M melanoma; conditions: 10 µM unless noted
[13] = test system: MDA-MB-231 breast; conditions: 10 µM unless noted
[14] = test system: RXF 393 renal; conditions: 10 µM unless noted
[15] = test system: SF-268 CNS; conditions: 10 µM unless noted
[16] = test system: SF-295 CNS; conditions: 10 µM unless noted
[17] = test system: SF-539 CNS; conditions: 10 µM unless noted
[18] = test system: UACC-257 melanoma; conditions: 10 µM unless noted
[19] = test system: M14 melanoma; conditions: 10 µM unless noted

| Compound | growth [1] | growth [2] | growth [3] | growth [4] | growth [5] | growth [6] | growth [7] | growth [8] | growth [9] | growth [10] | growth [11] | growth [12] | growth [13] | growth [14] | growth [15] | growth [16] | growth [17] | growth [18] | growth [19] |
| --- | --- | --- | --- | --- | --- | --- | --- | --- | --- | --- | --- | --- | --- | --- | --- | --- | --- | --- | --- |
| CC(=O)Nc1nc(C)c(C(=O)NN)s1 | 103% | 92.1% | 96% | 115% | 3.84% (active) | 97.5% | 101% | 93% | 108% | 105% | 67.3% | 120% | 99% | 104% | 95.2% | 133% | 91.3% | 108% | 113% |
| CCC(CCCN1C(=O)c2ccccc2C1=O)Nc1cc(OC)cc2cccnc12 (stereo not given) | 97.6% | 107% | 116% | 112% | 72.4% | 103% | 106% | 103% | 119% | 102% | 77.2% | 142% | 93.2% | -5.08% (active) | 119% | 111% | 93.4% | 100% | -100% (active) |
| COc1ccc2nc3cc(Cl)ccc3c(NCCCNC(C)=O)c2c1 | 37% | 34.1% | 34.4% | 7.26% (active) | 50.4% | 52.5% | 23.9% | 48.9% | 23.7% | 29.4% | 23.9% | 40% | 56.8% | 32.9% | 43% | 45.7% | 20.1% | 43.1% | 44.4% |
| c1ccc2[nH]c(-c3ccc(OCCCCCOc4ccc(-c5nc6ccccc6[nH]5)cc4)cc3)nc2c1 | 40.9% | 103% | 72.7% | -19.8% (active) | -75% (active) | 30.9% | 12.7% | 14.7% | 121% | 21.4% | -13.8% (active) | -30.8% (active) | 40.5% | -74.2% (active) | -37.7% (active) | 53% | -12.8% (active) | 71.4% | -38.6% (active) |
| O=C(N/N=C/c1cc(Cl)ccc1O)C(=O)N/N=C/c1cc(Cl)ccc1O | 80% | 74.9% | 61.6% | 34.8% | 51.9% | 62.7% | 52.6% | 65.2% | 75.2% | 71.1% | 51.9% | 80.1% | 76.5% | 80.3% | 56.5% | 52.2% | 57.3% | 69.6% | 78.6% |
| C/C(=N\Nc1cccc(Cl)n1)c1ccccn1 | 16.8% | -3.86% (active) | 23.7% | 5.39% (active) | 40.5% | 24.6% | 9.19% (active) | 8.33% (active) | 10.6% | 23.3% | 6.59% (active) | 21.6% | 36.8% | 24% | 12.8% | 0.34% (active) | 1.72% (active) | 2.3% (active) | -23.8% (active) |
| c1ccc(Nc2ncc3c(n2)-c2cccn2CC3)cc1 | 98.7% | 59.2% | 86.9% | 95.9% | 77.4% | 85.8% | 113% | 98.7% | 112% | 99.4% | 96.6% | 95.1% | 80.8% | 97.8% | 85.8% | 99.2% | 87.1% | 124% | 91.7% |
| Nc1ccc(S(=O)(=O)Nc2cc(F)cc(F)c2)cc1 | 111% | 104% | 114% | 110% | 99.9% | 94.9% | 119% | 99.7% | 112% | 94.5% | 71.9% | 131% | 90.9% | 20.1% | 130% | 103% | 85.6% | 95.5% | 91.1% |
| NC(N)=Nc1ccc(/C=C2\C=Cc3ccccc32)cc1 | 69.9% | 74.6% | 70.5% | 63.5% | 9.95% (active) | 42.7% | 78.6% | 67.3% | -77.9% (active) | 80.9% | 13.6% | 88.8% | 42.4% | 63.7% | 64.5% | 80.6% | 81.3% | 77.5% | 73.4% |
| CCOC(=O)CSSCC(=O)OCC | 112% | 123% | 106% | 108% | 103% | 99.7% | 98.7% | 106% | 113% | 106% | 101% | 112% | 107% | 128% | 104% | 100% | 95.9% | 94.1% | 119% |
| CCCCCCCCC1OC1CCCCCCCC(=O)O (stereo not given) | 100% | 92% | 102% | 99.1% | 87.8% | 97.7% | 91.9% | 100% | 105% | 116% | 116% | 90.1% | 94.6% | 101% | 107% | 97.4% | 93.5% | 95.3% | 105% |
| c1cc(C2CCCCC2)ccc1OCCCCCCN1CCNCC1 | 42.3% | 81.9% | 82% | -7.36% (active) | 6.55% (active) | 77.7% | 36.5% | 58.3% | -52.2% (active) | 17.9% | -42.1% (active) | 52.7% | 33.4% | 32% | 54.5% | 73.1% | 32.4% | 73.1% | 40.3% |
| Oc1ccccc1/C=N/N=C\c1ccccc1Cl | 88.3% | 76.8% | 97.6% | 99% | 77.5% | 92.3% | 101% | 100% | 109% | 99.5% | 77.1% | 103% | 72.6% | 97.3% | 91.9% | 98.7% | 105% | 104% | 91% |
| O=Nc1c(-c2c(O)[nH]c3cc(Br)ccc23)[nH]c2ccccc12 | -80.8% (active) | -39.4% (active) | 16.6% | -72.8% (active) | 14.4% | -29% (active) | -61.9% (active) | 6.13% (active) | -100% (active) | -88.8% (active) | -64.1% (active) | 61.6% | 9.57% (active) | -62.6% (active) | -61% (active) | -26.2% (active) | -44.8% (active) | -78.8% (active) | 31.1% |
| CCOc1ccc2nc3ccc(Cl)cc3nc2c1 | 65.4% | 81.3% | 96.6% | 95.9% | 73.9% | 76.9% | 94.9% | 81.1% | 114% | 92.2% | 52.8% | 127% | 106% | -13% (active) | 107% | 110% | 92.7% | 101% | -100% (active) |
| COC(=O)C(C)[C@H]1CC[C@@H]2[C@]1(C)CC=C1[C@]23C=C[C@]2(C[C@@H](OC(C)=O)CC[C@]12C)C(C(=O)OC)C3C(=O)OC (stereo not given in full) | 92.3% | 89.8% | 102% | 101% | 83.5% | 96.8% | 91.5% | 105% | 98.8% | 99.6% | 48.8% | 73.1% | 89.5% | 102% | 90.5% | 88.4% | 99.3% | 97.5% | 96.5% |
| Brc1ccc(-c2nc3ccccc3s2)cc1 | 92.4% | 75.8% | 92.7% | 97.1% | 97.7% | 93.8% | 106% | 106% | 106% | 108% | 96.2% | 95.8% | 82.4% | 96% | 90% | 98% | 93.2% | 117% | 97.7% |
| O=C(Cc1ccccc1[N+](=O)[O-])c1ccc2c(c1)OCO2 | 99.3% | 97.1% | 103% | 101% | 82% | 91.7% | 98.1% | 94.3% | 116% | 106% | 94.1% | 96.1% | 109% | 104% | 94.1% | 96.1% | 101% | 98.7% | 103% |
| COC(=O)c1ccc(C(=Nc2ccc(N(C)C(=O)CN3CCN(C)CC3)cc2)c2c(O)[nH]c3ccc(C(=O)OC)cc23)cc1 | 35.4% | 33% | 47.3% | 43.7% | 51.1% | 19% | 35.6% | 36.4% | 21.8% | 38.2% | 7.19% (active) | -14.7% (active) | 49.2% | 17.7% | 32.8% | 44.4% | 23.3% | 67.7% | 28.7% |
| CCCCCCCCCCCCc1ccc([N+](CC)(CC)CC)cc1 | 17.6% | 59.3% | 88.5% | 44% | 40.9% | 33.8% | 61.1% | 65.6% | 20.3% | 58.8% | 16.3% | -11.1% (active) | 41.7% | 45.8% | 47.8% | 48.9% | 58.7% | 13.6% | 32.5% |

Reference: PubChem BioAssay (NCI)
